The record followed here is PubChem BioAssay AID686971 (National Center for Advancing Translational Sciences (NCATS), 2013).

The campaign covered roughly 360,000 compounds. About 7,500 (2.1%) were called active. Not shown: some 8% with an inconclusive outcome. Calls come from the whole dose curve; as a rule, active = well fitted cell-killing curve with a large enough effect; inconclusive = small, poorly fitted or top-dose-only effect, or effect the other way, or another doubt; inactive = no such curve, though single readings can be large or run the other way. Shown is part of a subset that was picked to be rich in actives. Entries that show only a call come without a potency.
Potency is the fitted concentration of half-maximal effect.

The assay is described as follows: qHTS for induction of synthetic lethality in tumor cells producing 2HG: qHTS for the HT-1080-IDH1KD cell line. As to conditions: HT-1080 IDH1 knockdown viability, ATP luminescence, 48 h; series mostly up to 46.1 µM. From the text: Unbiased genomic sequencing for 22 glioma genomes found recurrent mutation of IDH1 on chromosome 2q33, a gene encoding the cytosolic isoform of IIDH1 associated with the tri-carboxylic acid cycle (TCA) that catalyzes the oxidative decarboxylation of isocitrate, yielding alpha-ketoglutarate and CO2 via NADP+ to NADPH conversion. Subsequent studies confirmed the recurrent IDH mutations in up to 70% of secondary gliomas and in 10% of AML cases. In addition, the somatic mutation of cancer-associated IDH1 is a point mutation resulting in various amino-acid substituents at Arginine132 (IDH1 R132), a key residue found in the enzyme's active site that when mutated, results in the loss-of-function in metabolizing isocitrate but confers a gain-of-function to produce the oncometabolite 2-hydroxyglutarate (2HG). This in effect defines IDH1 as an oncogene and provides an extraordinary opportunity to discover chemical probes against mutant IDH1 that may translate into much needed new therapies for glioma and AML patients.
This assay aims to perform a synthetic-lethal screen for chemical probes specific for 2HG-producing tumor cells using matched paired cell lines (1) HT-1080-NT fibrosarcoma cell line that overproduces 2HG and (2) HT-1080-IDH1KD cell line which has IDH1 expression knocked-down. Desirable compounds are toxic to the NT fibrosarcoma cell line but not to the IDH1KD cell line. The data in this AID corresponds to the results of the qHTS against the HT-1080 IDH1KD cell line.
[1] Dang L, Jin S, Su SM. IDH mutations in glioma and acute myeloid leukemia. Trends of Mol Med. 2010; 16(9): 387-97.
[2] Dang L et al. Cancer-associated IDH1 mutations produce 2-hydroxyglutarate. Nature. 2010; 465(7300):966.
Molecular Libraries Probe Production Centers Network [MLPCN]
NIH Chemical Genomics Center [NCGC]
Assay Submitter (PI): Lenny Dang Ph.D., Agios Pharmaceuticals
Suspensions of trypsinized HT-1080-IDH1KD cells were dispensed into white, tissue culture-treated, solid 1536-well plates at 5uL/well (750 cells/well final concentration) in RPMI medium supplemented with 5% FBS. Plates were incubated at 37 degrees C for 2 hours, after which 23 nL of compounds or DMSO were delivered to each well using a pin tool. Plates were then incubated at 37 degrees C for an additional 48 hours. CellTiter-Glo viability reagent (Promega) was dispensed into wells (2.5uL/well) and incubated at room temperature for 10 minutes. The plates were measured on a PerkinElmer ViewLux plate reader for luminescent signal (clear filter, 1 sec exp.). DMSO-treated control wells and media-only (no cells) control wells were used to normalize %Activity of identified toxic compounds; DMSO-treated wells corresponded to 0%Activity (100% viability), while media-only controls were used to normalize 100%Activity (0% viability). To minimize variability between cell lines, both HT-1080-NT and HT-1080-IDH1KD lines were dispensed and treated with identical compound series in single batches.
Concentration-response curves were fitted to the signals arising from the resulting luminescence. The concentration-effect curves were then classified based on curve quality (r2), response magnitude and degree of measured activity, and compounds were subsequently categorized based on their curve class.
`COc1ccc(NC(=O)/C(C#N)=C\c2cc(OC)c(OCc3ccc(C(=O)O)cc3)cc2Br)cc1`: the Potency result was “inactive”.
Consider `Cn1nccc1NC(=O)Nc1ccc(OC(F)(F)F)cc1`, for which the Potency result was “inactive”.
With `Cc1cc(C(=O)OCC(=O)NCc2ccco2)c(C)n1-c1ccccc1` the figure was 3.66 µM (active); with `Cc1ccc(S(=O)(=O)N2C[C@@H](C)[C@]3(C2)[C@H](O)[C@H](OC(=O)NCc2ccccc2)C[C@H]2C(=O)N(c4ccccc4)C(=O)[C@H]23)cc1`, “inactive”; with `O=C(NNC(=O)c1ccc(Cl)cc1Cl)c1cccs1`, “inactive”.
With `Cc1cc(N)n2nc(-c3ccc(C(C)(C)C)cc3)cc2n1` the figure was 20.6 µM (active); with `Cc1cc(C)n(-c2ccc(C(=O)O)cc2[N+](=O)[O-])n1`, “inactive”.
For `COc1cc(C(O)c2nc(-c3cccc(C(=O)O)c3)cs2)ccc1F` (centres undefined) the value was “inactive”.
For the compound `CCc1nc(C)ccc1OCC(=O)N(CC)CC`, the Potency entry is “inactive”.
For `COc1cccc(CN(C)C(=O)CC[C@H]2O[C@@H](n3cnc4c(NC(=O)c5ccccc5)ncnc43)[C@H](O)[C@@H]2O)c1` the value was “inactive”; for `Cc1ccc(C)c(CN2CCC(CNC(=O)Nc3ccc(C)c(F)c3)CC2)c1`, “inactive”.
With `Cc1ccc(NC(=S)N(CCCN2CCCC2)Cc2cccn2Cc2ccc(Cl)cc2)cc1` the figure was 23.1 µM (active); with `CCC1NC(=O)c2cccnc2-n2c1nc1ccc(C)cc1c2=O` (centres undefined), “inactive”.
With `Cc1ccccc1CN1C(=O)CSCC1(C)C(=O)Nc1c(C)cccc1C` (centres undefined) the entry was “inactive”.
With `CC(C)c1ccc(NC(=S)NNc2ccc(Cl)c(C(=O)O)c2)cc1`, the Potency result was “inactive”.
For `CCCCOC(=O)Nc1nccs1` the value was “inactive”; for `CCOc1ccc(NS(=O)(=O)c2ccc(C(=O)NCC3CCCO3)cc2)cc1` (centres undefined), “inactive”.
For `COc1ccc2nc(-c3ccccn3)ccc2c1` the value was “inactive”.
With `CCc1nc2c(OCc3ccc(Cl)cc3Cl)cccn2c1N(C)C(=O)C(C)C` the figure was 16.4 µM (active); with `Cc1ccc(S(=O)(=O)N(C)C2(C)CCS(=O)(=O)C2)cc1` (centres undefined), “inactive”; with `COC(=O)C(Cc1c[nH]c2ccccc12)NC(=O)CCNC(=O)c1ccco1` (centres undefined), “inactive”.
`CC(=O)c1ccc(OCC(=O)N(C)C2CCS(=O)(=O)C2)cc1` (centres undefined): the Potency result is “inactive”.
With `C=CCN1CCN(c2ccncc2S(=O)(=O)N2CCN(C)CC2)CC1` the entry was “inactive”.
With `Cn1c(CCN2CCN(c3ccccn3)CC2)nc2cc(NS(=O)(=O)c3ccc(F)cc3)ccc21` the entry was “inactive”; with `Cc1ccc(C(=O)NNC(=O)c2cccs2)cc1`, “inactive”; with `CCOC(=O)c1c(C)[nH]c2c1-c1ccccc1C(=O)C2=O`, 2.91 µM (active).
For `CCCCNC(=O)C[C@@H]1C[C@@]2(C(=O)OCC)CCC=C2N(Cc2cccc3ccccc23)C1=O` the value was “inactive”.
Turning to `CCNC(=O)C1(C)CCCN1C(=O)c1ccc(N(C)C)cc1` (centres undefined), the Potency result was “inactive”.
With `O=C(N/N=C\c1cccnc1)c1cc(-c2ccccc2)nc2c(Cl)cccc12` the figure was 9.2 µM (active); with `Cc1ccc(F)c(S(=O)(=O)NC(=O)C2(C)CCN2C(=O)c2ccco2)c1` (centres undefined), “inactive”.
With `Cc1cccc(S(=O)(=O)N(C)C[C@@H]2OCc3cnnn3CCCC(=O)N([C@H](C)CO)C[C@@H]2C)c1` the entry was “inactive”; with `Cc1cc(C)nc(NS(=O)(=O)c2ccc(N3C(=O)C4CCCCC4C3=O)cc2)n1` (centres undefined), “inactive”; with `CC1(C)C2CCC1(C)C(OC(=O)c1ccc(O)cc1)C2` (centres undefined), “inactive”.
For `CC1(C)CN(CCc2ccccc2)C(=O)[C@H]1CC(=O)Nc1ccc(Br)cc1` the value was “inactive”; for `C[C@@H]1CN([C@@H](C)CO)S(=O)(=O)c2ccc(-c3ccc(C(=O)N(C)C)cc3)cc2O[C@@H]1CN(C)Cc1ccccc1C(=O)O`, “inactive”; for `COc1ccc(/C=C/c2noc(-c3ccccc3OC(C)=O)n2)cc1`, “inactive”.
On to `CCN(CCN(C)C)C(=O)c1ccc2nc(C)c(N(C)C(=O)CCc3ccccc3)n2c1`, for which the Potency result is “inactive”.
In the case of `COC(=O)COc1cccc2c(=O)n(CC(=O)NCc3ccccc3)ccc12`, the Potency was 2.31 µM (active).
For `CCCNC(=O)c1cc(C2CCCN(C(=O)c3ccc4c(c3)CCO4)C2)on1` (centres undefined) the value was “inactive”; for `C[C@H]1CN([C@@H](C)CO)C(=O)c2cc(Br)cnc2O[C@H]1CN(C)S(=O)(=O)c1cccs1`, “inactive”.
For `COc1ccc(CN2CCC(n3nccc3NC(=O)CCCc3ccccc3)CC2)cc1C` the value was 18.4 µM (active); for `Nc1ncnc2c1ncn2[C@@H]1O[C@H](CNC(=O)[C@H](N)Cc2cccnc2)[C@@H](O)[C@H]1O`, “inactive”.
In the case of `COc1ccc(C(C(=O)NCc2ccccc2)n2c(=O)c(-c3ccccc3)nc3ccccc32)cc1` (centres undefined), the Potency result is “inactive”.
With `COc1ccc(C(O)c2nc(-c3ccc4c(c3)OCO4)cs2)cc1` (centres undefined), the Potency entry was “inactive”.
With `Cc1ccc(Cc2cnc(N)s2)o1` the entry was “inactive”; with `CSc1nc(-c2ccccc2)nc(C(Cl)Cl)n1`, 18.4 µM (active).
For `COc1ccc(-c2ccc(CN3C(C(C)C)C(=O)N(Cc4cn(CC5CCCCC5)nn4)CCS3(=O)=O)cc2)cn1` (centres undefined) the value was “inactive”; for `CC1CN(C(=O)CCC(=O)NC2CCN(Cc3ccccc3)CC2)c2ccccc2O1` (centres undefined), “inactive”; for `CCC(C(=O)Nc1c(C)cccc1C)n1c(-c2cc(C)cs2)nc2ccccc21` (centres undefined), “inactive”.
